PriA SSB inh – inhibitors of Klebsiella pneumoniae PriA binding to SSB C-terminal tail, primary screen, biochemical, AlphaScreen | inhibition, % at 33 µM | PriA–SSB C-terminal tail interaction (Klebsiella pneumoniae) | AID 1272365, 2023 | hit rate 0.6% among 430,000 | AlphaScreen SSBct-PriA binding, biotinylated peptide; in the data active means inhibition mostly above about 37%, no sharp cut-off; inactive means mostly below about 20%;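 further: plate controls were negative control peptide for no effect and reference peptide for full effect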
FBA Mtb inh – Mtb FBA enzyme inhibitors, primary screen, biochemical, fluorescence, strain H37Rv; Fructose-bisphosphate aldolase (Mycobacterium tuberculosis (strain ATCC 25618 / H37Rv)), …; purified M. tuberculosis FBA, fluorescence read-out; inhibition, % at 1 µM; hit rate 2.3% among 360,000; AID 588726, 2011; in the data active means inhibition above about 27%;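 further: 0% = vehicle and 100% = reference inhibitor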
Target sequence (P9WQA3 whole entry, looked up): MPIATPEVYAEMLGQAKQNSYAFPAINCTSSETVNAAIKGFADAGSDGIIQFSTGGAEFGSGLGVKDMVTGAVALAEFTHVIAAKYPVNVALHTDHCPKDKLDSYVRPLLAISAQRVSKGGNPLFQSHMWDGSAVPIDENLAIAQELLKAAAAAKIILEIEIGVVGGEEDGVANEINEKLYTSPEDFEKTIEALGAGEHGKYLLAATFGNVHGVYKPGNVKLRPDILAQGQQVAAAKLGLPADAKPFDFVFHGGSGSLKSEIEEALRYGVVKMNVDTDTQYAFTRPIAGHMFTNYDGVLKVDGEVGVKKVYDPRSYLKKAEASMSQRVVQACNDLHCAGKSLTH
Rv3671c inh – Rv3671c serine protease inhibitors, primary screen, biochemical, fluorescence polarization, M. tuberculosis H37Rv; hit rate 0.048% among 320,000; inhibition, % at 5.96 µM; in the data active means inhibition above about 38%;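 further: extracellular domain of Rv3671c used as enzyme; 0% = enzyme with DMSO and 100% = no enzyme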
UGM FP inh – M. tuberculosis UGM enzyme inhibitors, primary screen, biochemical, fluorescence polarization, single point. UDP-galactopyranose mutase (Mycobacterium tuberculosis (strain ATCC 25618 / H37Rv)), …. purified UGM, fluorescence polarization probe displacement. inhibition, % at 10 µM. hit rate 0.06% among 320,000; in the data active means inhibition above about 10%, passing the limit was not always enough
GDH-TPI inh – GDH-TPI coupling enzyme inhibitors, primary screen, artefact control for M. tuberculosis FBA inhibitor project, biochemical, absorbance, full deck. GDH-TPI coupled enzyme counterscreen, NADH absorbance. inhibition, % at 4.8 µM. hit rate 1.2% among 360,000. AID 588335, 2011; in the data active means inhibition above about 30%;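 further: 0% = DMSO wells and 100% = wells lacking the enzyme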
Mtb betalactam – beta-lactam sensitization of Mtb H37Rv, H37Rv | M. tuberculosis H37Rv growth with meropenem, percent inhibition | inhibition, % at 25 µM | hit rate 0.27% among 330,000; call rule not given here;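 further: growth measured after seven days incubation then overnight dye step; 0% = bacteria only wells and 100% = bacteria with antibiotic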
* marks the source's active call; other numbers are inactive results; i = inactive; nt = not tested or not shown; + = active, no number. Compounds with a hit are over-represented: about 3.2% of the library has one in this group of screens.

SMILES	PriA SSB inh	FBA Mtb inh	Rv3671c inh	UGM FP inh	GDH-TPI inh	Mtb betalactam
COc1cc(/C=C/c2nc3ccccc3c(=O)[nH]2)ccc1O	nt	-3	nt	nt	41*	nt
O=C(NN=Cc1ccc(O)cc1)c1ccccc1NS(=O)(=O)c1cccs1	7	4	3	2	37*	0
Cc1ccc2nc(-c3ccc(NS(=O)(=O)c4ccc(F)cc4)cc3)sc2c1	-2	+	-248	-1	37*	7
COC(=O)c1cc2c(=O)n3cc(C)ccc3nc2s1	-15	nt	nt	nt	nt	nt
Cn1nnc2c(N3CCN(CC(=O)NCc4ccccc4Cl)CC3)ncnc21	-9	nt	nt	nt	nt	nt
Cc1cccc(NC(=S)N/N=C/c2ccc(Cl)c([N+](=O)[O-])c2)c1	nt	-1	-4	1	30	-6
CCCCc1cc(=O)oc2cc(OCC(=O)N3CCc4ccccc43)ccc12	-1	-5	6	-1	0	-1
O=C(Cc1csc(-n2cccc2)n1)Nc1cccnc1	-10	nt	nt	nt	nt	nt
Cc1noc(C)c1CC(=O)NCC#CCOc1ccccc1C(N)=O	-29	nt	nt	nt	nt	nt
COCCCNC(=O)c1c(NC(=O)c2ccccc2Cl)n(Cc2ccccc2)c2nc3ccccc3nc12	-4	9	-1	-1	12	3
CCc1cc(=O)oc2cc(C)cc(OCC(=O)N3CCC(C(=O)NC(C)C)(c4ccccc4)CC3)c12	-1	66*	1	-2	2	-4
CCCN1CCCc2cc(CCNS(=O)(=O)c3cc(F)ccc3F)ccc21	68*	nt	nt	nt	nt	nt
Cc1cc2ncc(NC(=O)c3cc(-c4ccco4)on3)cn2n1	-4	nt	nt	nt	nt	nt
Oc1ccc(C=NN2CCCCC2)c(O)c1	3	nt	nt	nt	nt	nt
Cc1cccc(-c2nc(C#N)c(N3CCCCCC3)o2)c1	38	139*	4	2	26	11
Cc1ccc(N=Nc2c(N)nn3c(C)cc(C)nc23)cc1	2	-7	-7	-1	40*	91
CCN(C(=O)c1c(C)cc(=O)oc1C)c1ccc2c(c1)OCO2	-3	0	6	-1	9	3
C=CCNc1sc(C(=O)C2CC2)c(N)c1C#N	-20	-2	6	-1	40*	2
O=C(O)c1ccc(N/N=C/c2ccc3c(c2)OCO3)cc1	nt	-5	7	-2	33*	10
O=[N+]([O-])c1ccc(NCCCN2CCOCC2)c2ncccc12	-2	-16	-9	2	1	0
CNc1cncc(-c2cccc(OC)c2F)n1	nt	+	nt	nt	5	nt
CC(C)CC(=O)OC1C(N2CCOCC2)c2c(ccc(/C=C/C(=O)N3CCOCC3)c2O)OC1(C)C (centres undefined)	1	6	-5	0	31*	-2
N#CC(c1ccc(O)cc1)N1CCOCC1 (centres undefined)	5	-1	-1	1	31*	3
COC(=O)c1ccc(C)c(-n2c(N)c(C(=O)Nc3ccccc3C)sc2=S)c1	39*	nt	nt	nt	nt	nt
CCCCCC(=O)NN=Cc1cc(Br)c(O)c(OC)c1	0	nt	nt	nt	nt	nt
SMILES	PriA SSB inh	FBA Mtb inh	Rv3671c inh	UGM FP inh	GDH-TPI inh	Mtb betalactam
CC(C)N1CCc2c(sc(NC(=O)CS(=O)(=O)c3ccc(Cl)cc3)c2C(N)=O)C1	-14	nt	nt	nt	nt	nt
CN(C)S(=O)(=O)c1ccc(C(=O)Nc2nnc(Cc3cccs3)o2)cc1	74*	nt	nt	nt	nt	nt
Cc1cccc(NC(=O)CCc2nc3sc4c(c3c(=O)[nH]2)CCCC4)c1	-4	2	0	1	19	-14
Cc1cccc(NC(=O)Nc2ccccc2F)n1	-24	nt	nt	nt	nt	nt
COc1cc2c(cc1NC(=S)Nc1cccc(C(F)(F)F)c1)oc1ccccc12	-11	64*	-2	2	11	90
CCN1CCN(c2nc3ccc(OC(=O)c4ccc(S(=O)(=O)N(C)C)cc4)cc3s2)CC1	-3	nt	nt	nt	nt	nt
CCc1ccc(/C=C2\Oc3c(ccc(O)c3CN3CCN(CCO)CC3)C2=O)cc1	-4	-3	1	2	35*	-11
O=C(CNS(=O)(=O)c1ccccc1)NN=Cc1ccc(Cl)cc1	0	nt	nt	nt	nt	nt
O=[N+]([O-])c1ccc(N2CCCNCC2)c2ncccc12	0	-24	3	6	0	31
Cc1ccc2nc(/C(C#N)=C\c3cc(C)n(-c4cccc([N+](=O)[O-])c4)c3C)[nH]c2c1	28	0	-1	-2	32*	97
CSc1ccc2nc(Nc3nnc(-c4ccccc4)o3)sc2c1	-14	nt	nt	nt	nt	nt
O=C(CSc1nc2ccccc2c(=O)[nH]1)Nc1ccc(C(=O)O)cc1	-10	6	0	4	11	5
COc1cc2c3nnc(-c4ccc(F)cc4)c-3cn(Cc3cccc(F)c3)c2cc1OC	-5	46*	-14	8	12	-2
COc1ccc2nc(N=C(N)NC(=O)Nc3ccccc3)nc(C)c2c1	7	nt	nt	nt	nt	nt
Cn1c(O)c(/C=N/N2CCOCC2)c(=O)n(-c2ccccc2)c1=S	nt	0	8	0	35*	-11
C=CCNC(=O)C(=O)NN=Cc1cccc(Br)c1	-4	nt	nt	nt	nt	nt
O=C(CSc1nc2c(c(=O)[nH]1)CN(Cc1ccccc1)CC2)Nc1ccc(F)c(F)c1	-23	nt	nt	nt	nt	nt
CC(=NNC(=O)c1ccc(NS(=O)(=O)c2cccs2)cc1)c1ccccn1	39*	nt	nt	nt	nt	nt
COC(=O)c1ccc(COc2ccc(/C=C(\C#N)c3nc4ccccc4[nH]3)cc2OC)o1	0	6	-5	0	32*	-4
CCn1cc(/C=c2/sc3n(c2=O)C2c4ccccc4OC(C)(N=3)C2C(=O)OC)c(C)n1 (centres undefined)	nt	0	0	-1	28	83
COc1ccc(/C=N/NC(=O)c2cc(-c3ccc(C)cc3C)nc3ccccc23)cc1COC(C)=O	nt	5	-33	2	35*	56
COc1ccc(/C=N/NC(=O)c2c(C)nc3ccc(Br)cn23)cc1OC	i	-2	1	-3	46*	-1
COc1ccc(C(=O)/C=C\N2CCOCC2)cc1	-7	-1	6	1	33*	-11
O=S1(=O)CCC(c2ccccc2)C1 (centres undefined)	-4	nt	nt	nt	nt	nt
CCOC(=O)C(=CNc1cc(C)ccc1C)C(=O)OCC	-22	-2	-1	0	34*	24
COc1ccc(CC(=O)N2CCC(c3nnc(-c4ccc(F)cc4)o3)CC2)cc1	-8	nt	nt	nt	nt	nt
CNc1cnc(-c2ccc(C(=O)N3CCOCC3)cc2)cn1	nt	+	nt	nt	16	nt
CCc1ccc2oc(-c3ccc(OC)cc3)cc(=Nc3c(C)n(C)n(-c4ccccc4)c3=O)c2c1	44*	+	-6	1	20	99

Screening data: PubChem, several laboratories
